Data as given in PubChem BioAssay (NCATS).
Inconclusive results are not listed. Calls of active or inactive are those of the source. The call rests on the fitted dose curve; in most records, active means well fitted cell-killing curve with a large enough effect; inconclusive means small, poorly fitted or top-dose-only effect, or effect the other way; inactive means flat fitted curve, though single readings scatter.

Columns and labels:
Assay in all cases: Primary qHTS to identify gynecologic anti-cancer compounds using libraries of approved drugs and bioactive compounds (AID 1345084); further: nearly all actives have a fitted effect of over 55% in size
Settings in all cases: Gynecologic cancer cell panel viability, ATPlite luminescence, 48 h; series mostly up to 57.5 µM
[1] = test system: OV90
Procedure, shortened: (§1)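 ATP-based viability (ATPlite), 1,000 cells/well, 16 h pre-incubation, 48 h compound at 37 C, 5% CO2, 15 min RT before read.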

[2] = test system: PA-1
Procedure, shortened: as §1

[3] = test system: Tov-21-G
Procedure, shortened: as §1

[4] = test system: Tov112D
Procedure, shortened: as §1

Measured: Potency

C=C1C(=O)O[C@@H]2C[C@H](C)C3=CC(=O)[C@H](O)[C@@]3(C)C[C@H]12
inactive: [1] | [2] | [3] | [4]

COc1cc(O)cc(/C=C/c2cccc(O)c2)c1
inactive: [1] | [2] | [3] | [4]

O=C(Nc1cccnn1)N1CCN(c2nccc(-c3ccc(F)c(F)c3)n2)CC1
inactive: [1] | [2] | [3] | [4]

COc1cc(F)c(C(C)C)cc1-c1ccc(C(F)(F)F)cc1CN1C(=O)OC(c2cc(C(F)(F)F)cc(C(F)(F)F)c2)C1C (stereo unspecified)
inactive: [1] | [2] | [3] | [4]

COc1cc2nc(C3CC3)nc(N3CCN(c4ccccc4OC)CC3)c2cc1OC
inactive: [1] | [2] | [3] | [4]

CC(=O)O[C@@H]1CC[C@@]2(C)[C@H](CC[C@@H]3[C@@H]2C[C@H](OC(C)=O)[C@]2(C)[C@@H](C(C)=O)CC[C@@H]32)C1
inactive: [1] | [2] | [3] | [4]

CC1(C)CCC(C)(C)c2cc(C#Cc3ccc(C(=O)O)cc3)ccc21
inactive: [1] | [2] | [3] | [4]

COc1cc(-c2cn(C3CCc4c(F)cccc4N(CC(F)(F)F)C3=O)nn2)ccc1-n1cnc(C)c1 (stereo unspecified)
inactive: [1] | [2] | [3] | [4]

CC(C)C[C@@H](C(=O)N[C@@H](Cc1ccc(OCc2ccccc2)cc1)C(=O)NC(C)(C)C)N(C)Cc1ccc(C(C)(C)C)cc1
inactive: [1] | [2] | [3] | [4]

c1cc(NCCc2c[nH]c3ccccc23)cc(Nc2ccncc2)c1
inactive: [1] | [2] | [3] | [4]

CC(C)(N)c1ncc(-c2ccc(OC(F)(F)F)cc2)[nH]1
inactive: [1] | [2] | [3] | [4]

N#Cc1cc(C2=Nc3ccc(Br)cc3NC(=O)C2)ccn1
inactive: [1] | [2] | [3] | [4]

CC(=O)OC(C)(C)/C=C/C(=O)[C@](C)(O)[C@H]1C(O)C[C@@]2(C)[C@@H]3CC=C4[C@@H](C=C(O[C@@H]5O[C@H](CO)[C@@H](O)[C@H](O)[C@H]5O)C(=O)C4(C)C)[C@]3(C)C(=O)C[C@]12C (stereo partly specified)
inactive: [1] | [2] | [3] | [4]

CC(C)Nc1nc(Nc2ccccc2)nc(-c2ccccc2)n1
inactive: [1] | [2] | [3] | [4]

CC(C)(O)c1ccc2c(c1)ncn2-c1cccc(-c2ccccc2C#N)c1
inactive: [1] | [2] | [3] | [4]

Nc1nc2c(cnn2CCCc2ccc(O)cc2)c2nc(-c3ccco3)nn12
inactive: [1] | [2] | [3] | [4]

CC(C)(F)CC(NC(c1ccc(-c2ccc(S(C)(=O)=O)cc2)cc1)C(F)(F)F)C(=O)NC1(C#N)CC1 (stereo unspecified)
inactive: [1] | [2] | [3] | [4]

C[C@@H](c1ccc2nccn2c1)n1nnc2ncc(-c3cnn(C)c3)nc21
inactive: [1] | [2] | [3] | [4]

COC1CCN(c2cccc(-c3cc(NC(C)=O)nc(-n4nc(C)cc4C)n3)n2)CC1
inactive: [1] | [2] | [3] | [4]

CCOc1cn(-c2ccc(F)cc2C)nc1C(=O)Nc1ccc(Oc2ccnc3cc(OC)c(OC)cc23)c(F)c1
inactive: [1] | [2] | [3] | [4]

CC(=O)NC(C)c1cnc(-c2cnc(Oc3ccc(OC(C)C)cc3)s2)s1 (stereo unspecified)
inactive: [1] | [2] | [3] | [4]

CC(=O)OC1CCC2(C)C(CCC3(C)C2CC=C2C4C(C)C(C)CCC4(C)CCC23C)C1(C)C(=O)O (stereo unspecified)
inactive: [1] | [2] | [3] | [4]

O=S(=O)(Cc1ccccc1)Nc1ccc(-c2ccc3c(cnn3-c3ccc(F)cc3)c2)c(C(F)(F)F)c1
inactive: [1] | [2] | [3] | [4]

CC1(C)CC[C@]2(C(=O)O)CC[C@]3(C)C(=CCC4[C@@]5(C)C[C@@H](O)[C@H](O)[C@@](C)(CO)C5CC[C@]43C)[C@@H]2[C@@H]1O (stereo partly specified)
inactive: [1] | [2] | [3] | [4]
